Screens as filed in PubChem BioAssay.
This is a sample that favours compounds with a hit; in the whole collection about 3.3% have one here.
PI5P4K alpha inh: inhibitors of human PI5P4K alpha; P48426; AID 652105; 330,000 compounds, 1.2% hits; max response, %; PI5P4Kalpha enzyme, ADP-Glo luminescence, 60 min; stronger effect = lower value; active = max response of -50% or lower; inconclusive = between -30% and -50%; inactive = -30% or higher; also: value at the top dose of about 77 µM
Target sequence (P48426 whole entry, looked up): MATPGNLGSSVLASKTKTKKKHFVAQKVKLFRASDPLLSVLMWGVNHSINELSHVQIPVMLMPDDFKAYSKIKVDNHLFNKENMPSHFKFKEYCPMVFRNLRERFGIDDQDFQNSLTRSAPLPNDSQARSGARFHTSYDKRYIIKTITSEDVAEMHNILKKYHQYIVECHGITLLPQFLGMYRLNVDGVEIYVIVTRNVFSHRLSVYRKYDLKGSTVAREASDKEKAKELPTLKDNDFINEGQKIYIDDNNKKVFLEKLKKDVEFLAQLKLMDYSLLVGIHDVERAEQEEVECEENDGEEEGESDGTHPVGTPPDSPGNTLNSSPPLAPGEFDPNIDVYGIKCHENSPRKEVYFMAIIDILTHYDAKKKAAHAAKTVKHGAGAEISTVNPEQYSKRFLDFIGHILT
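ADP-Glo luminescence end-point after a 60 min room-temperature kinase reaction. PI5P4Kalpha and substrate in HEPES pH 7.4 buffer with EGTA, 0.1% CHAPS and 5% DMSO; ATP at 5 microM final.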
PI4K2A block: blocks human PI4K2A kinase activity. 420,000 compounds, 0.13% hits. AID 1346378. activity change, negative = inhibition, % at 76.9 µM. Q9BTU6. purified PI4K2A, ADP-Glo luminescence, 1 h; stronger effect = lower value; in the data active = activity change below about -50%; inconclusive = mostly about -30% to -49%
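ADP-Glo luminescence measured ADP generated by PI4K2A enzyme (4 ug/mL before mixing) with 1.2 mM PI substrate (pre-mix) and 300 microM ATP (pre-mix). Tris pH7.5 buffer with MgCl2, Triton X-100; 1 h reaction at ambient temperature.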
D3 antag: blocks the human D3 dopamine receptor | AID 652054 | max response, negative = inhibition, % | D3R cells, DiscoveRx beta-arrestin luminescence, antagonist mode; stronger effect = lower value | P35462 | 360,000 compounds, 2.5% hits; in the data active = max response below about -50%; inconclusive = no clear call, values can overlap the other calls
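Cells expressing the human receptor were seeded at 1500 cells/well, incubated overnight at 37 degrees C in 5% CO2, then exposed to library compounds with dopamine controls for 90 minutes at 37 degrees C before luminescent detection.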
D3 ag: activates the human D3 dopamine receptor; D3R DiscoveRx beta-arrestin cells, luminescence, 90 min; max activation, %; 410,000 compounds, 0.58% hits; P35462; in the data active = max activation above about 30%
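Cells at 1500/well, incubated overnight, then treated with pinned compounds (dopamine as control) for 90 min at 37 degrees C. DiscoveRx reagent added for 30 - 60 minutes at room temperature; luminescence read.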
LDHA block: LDHA (human) enzyme inhibition; P00338; purified LDHA, NADH/diaphorase-resazurin fluorescence; stronger effect = lower value; activity change, % (values are at about 110 or 230 µM); 480,000 compounds, 0.15% hits; in the data active = activity change below about -30%; inconclusive = mostly about -25% to -30%
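Human LDH5 (2 nM) was incubated with 0.06 mM NADH and 0.2 mM pyruvate for 5 min at room temperature in Tris pH 7.4. Remaining NADH was coupled through diaphorase/resazurin, and resorufin fluorescence was read at 0 and 20 min.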
Numbers stand for hits; . = inactive; ? = inconclusive; / = not tested or not shown; ! = a repeat was not active.

SMILES	PI5P4K alpha inh	PI4K2A block	D3 antag	D3 ag	LDHA block
COc1ccccc1NC(=O)c1ccc(-n2cncn2)nc1	.	.	.	31	.
CC(C)(C)c1cc(-c2nc(N)nc(N)n2)c(O)c(C(C)(C)C)c1	.	.	.	48	.
Cc1ccc(-c2c3c([nH]c(=S)c2C#N)CCCC3)o1	/	.	.	.	.
CCN1/C(=C/C=C/c2oc3ccc(-c4ccccc4)cc3[n+]2CC)Oc2ccc(-c3ccccc3)cc21	-57.1	.	.	.	.
COC(=O)C1=C(CN2CCN(c3ccccn3)CC2)NC(=O)NC1c1ccc(C)cc1 (stereo not given)	/	/	/	/	.
OCCC1CN(Cc2ccc(F)cc2)CCN1CCc1ccccc1 (stereo not given)	.	.	.	.	.
CN1CCc2c1nc1ccccc1c2N (tested in a mixture with another compound)	.	.	.	.	.
CCC1CCc2c(sc(NC(=O)c3cccnc3)c2C(N)=O)C1 (stereo not given)	.	.	.	.	.
COCCc1ccc(-c2csc(NC(=O)Cn3cnc4c3c(=O)n(C)c(=O)n4C)n2)cc1	/	/	/	/	.
C#CCNC(=O)c1cc(=O)[nH]c2ccc(S(=O)(=O)N(CC)CC)cc12	/	/	/	/	.
CCS(=O)(=O)Nc1cccc(-c2nc3cccnc3s2)c1	.	.	.	.	.
COc1cc(/C=C2\C(=O)ON=C2c2ccccc2)cc(Br)c1O	-85.2	.	.	.	.
Clc1ccc(NC2(c3nnnn3-c3ccccc3)CCCC2)cc1	/	/	/	/	.
CN(C)C(=O)C1CN(C(=O)CCc2ncc(-c3ccc(Cl)cc3Cl)o2)c2ccccc2O1 (stereo not given)	/	/	/	/	.
C/C=C(\C)C(=O)NCCN1C2=NC[C@H](Cc3ccccc3)N2C[C@H]1Cc1ccc(O)cc1	.	.	.	.	.
Clc1ccc(SCCN2CCNCC2)cc1	.	.	.	.	.
Cn1c(=O)c(C(=O)NCCCc2ccccc2)c(O)c2ccccc21	.	.	.	.	.
CCCSc1ncc(Cl)c(C(=O)Nc2cccc(C(F)(F)F)c2)n1	/	/	/	/	.
CC(=O)N(CCCN(C)C)Cc1ccccn1	.	.	.	44	.
CCOc1ccc(CCN2C(=S)N([C@@H](Cc3ccccc3)CN3CCC[C@@H]3CN3C(=S)NC[C@@H]3Cc3ccc(O)cc3)C[C@@H]2CC(C)C)cc1	.	.	.	.	.
CC(C)CC1Nc2ncnc(N3CCN(c4ccccc4)CC3)c2N(Cc2ccccc2)C1=O (stereo not given)	.	.	-78.3!	.	.
Nc1nc2ncc(C(=O)c3cc(Cl)cc(Cl)c3O)cc2s1	-57	.	.	.	.
O=C1/C(=C/c2ccccc2)Cc2ccccc21	/	/	/	/	.
Cc1ccc(-c2nn(CC(=O)Nc3cccc(C)c3)c(=O)c3ccccc23)cc1	/	/	/	/	.
CN(C)c1ccc(/C=C(/C#N)C(=O)NCc2ccccc2)o1	.	.	-88.0	.	.
SMILES	PI5P4K alpha inh	PI4K2A block	D3 antag	D3 ag	LDHA block
Cc1nccn1C(c1ccccc1)c1ccccc1	.	.	.	.	-34
COc1cc(-c2cc(C(=O)N(C)Cc3ccccc3)c3ccccc3n2)cc(OC)c1OC	.	.	.	32.5	.
CCOC(=O)c1oc2ccc(CNCCO)c(Cl)c2c1C	.	.	-54	.	.
O=C(O)c1ccc(N2C(=O)/C(=C/c3ccc(-c4ccc([N+](=O)[O-])cc4)o3)C=C2c2ccccc2)cc1	-94.1	.	?	.	.
Cc1cccc(C)c1N(C)S(=O)(=O)c1ccc2c(c1)C(=O)Nc1cc(Cl)ccc1O2	/	/	/	/	.
COc1ccc(-c2nc(NC(=O)c3cc(F)cc(F)c3)n[nH]2)cc1OC	/	/	/	/	.
C[C@@]12C(=O)OC(=O)[C@]1(C)C1CCC2O1	.	.	-86.7	.	.
Nc1nonc1-n1nnc(C(=O)N/N=C/C=C/c2ccccc2)c1CSC1=NCCS1	.	.	-50	.	.
COC(=O)/C=C/C(=O)c1ccc(OC)cc1	/	/	/	/	.
CCc1ccc(NC(=O)C(C#N)Cc2ccccc2OC)cc1 (stereo not given)	/	/	/	/	.
COc1cc(NCCCCCCCN)c2ncccc2c1	.	.	.	.	.
O=S(=O)(c1ccc2nc(N3CCN(c4ccccc4F)CC3)ccc2c1)N1CCCC1	/	/	/	/	.
CC1(C)CC(=O)c2cc(OCC(=O)N3CCCCCC3)ccc2O1	/	.	-71	.	.
COc1cc(NC(=O)C2C3C=CC(C3)C2C(=O)O)c(OC)cc1Cl (stereo not given)	/	.	-86.1	.	.
COc1cc(/C=C/C(=O)O)cc(S(=O)(=O)NNC(=O)c2ccc3c(c2)OCO3)c1OC	.	.	.	.	.
COc1ccc(-c2cc(=O)[nH]c(=S)[nH]2)cc1	.	.	-50.2	.	.
Cc1ccccc1C(=O)NCC(=O)OCc1ncc(-c2ccccc2)o1	/	/	/	/	.
Cc1cc(C(=O)Nc2ccccn2)no1	/	.	.	33	.
COc1cc(C)c(Br)cc1S(=O)(=O)N1CCCCC1C (stereo not given)	/	/	/	/	.
Fc1ccc(NC(=S)NN=C2CCCCCC2)cc1	/	.	-150	.	.
C=CCNC(=O)C(C)N1CCN(c2oc(-c3ccco3)nc2C#N)CC1 (stereo not given)	/	/	/	/	.
CSCCC(c1nnnn1C1CCCC1)N1CCN(C/C=C/c2ccccc2)CC1 (stereo not given)	.	.	-78	.	.
O=c1cc(CN2CCN(Cc3ccc(F)cc3)C(CCO)C2)[nH]c2ccccc12 (stereo not given)	.	.	-58.3	.	.
O=C(Cn1c(SCC(=O)N2CCc3ccccc3C2)nc2ccccc21)NC1CCCC1	/	.	.	.	.
O=C(Nc1ccccc1Cl)c1cnc2ccccc2n1	/	/	/	/	.
SMILES	PI5P4K alpha inh	PI4K2A block	D3 antag	D3 ag	LDHA block
COc1ccc(CCN2C(=O)CSC2=Nc2ccc(C(C)C)cc2)cc1OC	.	.	.	43	.
CCOC(=O)c1cc(-c2ccccc2)nn1CCC#N	.	.	.	.	.
CC(C)(C)c1nnc(N/N=C/c2ccccc2O)n(N)c1=O	.	.	.	33.5	.
C=C[C@@]1(C)CC(=O)[C@]2(O)[C@@]3(C)[C@@H](O)CCC(C)(C)[C@@H]3[C@H](O)[C@H](OC(C)=O)[C@@]2(C)O1	.	.	.	36!	.
CC(C)CCN1CCN(Cc2ccsc2)CC1CCO (stereo not given)	.	.	.	.	.
CN(C(=O)CSC1=Nc2ccccc2C2=NC(c3ccccc3)C(=O)N12)C1CCCCC1 (stereo not given)	/	.	-55.2	.	.
COc1ccc(CCNC(=O)c2c(O)c3cccc4c3n(c2=O)CC4)cc1	-81.3	.	.	.	.
CC1=NN(c2nc(C)cc(C)n2)C(=O)C1Cc1ccccc1 (stereo not given)	/	/	/	/	.
CN1CCN(CCOc2cccc(Cl)c2)CC1	.	.	?	.	.
Cc1cccc(C)c1OCCN1CCCC1	.	.	.	.	.
